Screening data from PubChem.
HCV inhibitor = HCV inhibition. Huh7.5.1 HCVcc-Cre infection, luciferase reporter, 44 h. Potency, µM (top dose mostly 41.8 µM), most hits filed as inhibitors. 340,000 tested, 3.4% active. AID 651820
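Antiviral activity was scored by luciferase reporter output from cells infected with HCVcc-Cre (~0.5 moi) in presence of compound, 44 h infection period, cells seeded 1,000/well 4 h prior.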
HCMV inh = inhibitors of human cytomegalovirus. HFF cells, HCMV-luciferase reporter, 72 h; hits give low values. activity change, negative = inhibition, % at 57.5 µM. 410,000 tested, 4.5% active. AID 1259415; in the data active = activity change below about -60%; inconclusive = no clear call, values can overlap the other calls; inactive = above about -39%
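Compounds were evaluated in HFFs infected with an HCMV luciferase reporter virus (MOI 1 PFU/cell). Luciferase in lysates collected 72 h post infection served as the replication measure.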
Pf growth 96h = P. falciparum growth inhibition at 96 hours; P. falciparum luciferase reporter growth, 96 h; Potency, µM (titrated, usually from 28.7 µM), usual class: inhibitors; 320,000 tested, 6.9% active
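Parasite growth measured via integrated firefly luciferase reporter in P. falciparum. Infected erythrocytes at 2% hematocrit, 0.05% parasitemia final were treated 96 hours at 37 C under 5% CO2, and luminescence was read.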
Pf growth 48h = P. falciparum growth inhibition at 48 hours (one generation); P. falciparum luciferase growth in erythrocytes, 48 h; Potency, µM (top dose mostly 28.7 µM), hits mostly inhibitors; 310,000 tested, 5.9% active; AID 504832
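Compounds are pin-transferred into medium, infected erythrocytes (2% hematocrit, 0.1% parasitemia final) are added, and plates sit one parasite generation at 37 C in 5% CO2. Detection reagent is then added and luminescence measured.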
Numbers stand for hits; – = inactive; ? = inconclusive; · = no result given; [ ] = another dose, or the depositor's remark. This is a sample that favours compounds with a hit; in the whole collection about 13% have one here. Unless noted, calls come from the whole dose curve; as a rule, active = well fitted inhibition curve with a large enough effect; inconclusive = small, poorly fitted or top-dose-only effect, or another doubt; inactive = no such curve, though single readings can be large or run the other way.

SMILES	HCV inhibitor	HCMV inh	Pf growth 96h	Pf growth 48h
Cc1cc(N2CCN(C)CC2)nc2ccc(NC(=O)c3ccc(C(C)(C)C)cc3)cc12	·	-106	·	·
O=[N+]([O-])/C=C/c1cc2ccccc2[nH]1	–	–	?	?
O=C(c1ccc2c(=O)n(Cc3ccccc3)c(=S)[nH]c2c1)N1CCCC1	–	?	–	–
COc1ccc(NC(=O)N2c3ccc(OC)cc3[C@@H](NC(=O)c3ccc(C)s3)[C@H](C)[C@H]2c2ccccc2)cc1	·	–	·	·
O=C(O)CCNC(=O)OCC1c2ccccc2-c2ccccc21	–	?	–	–
O=C(Nc1ccccc1)c1ccc(Nc2c([N+](=O)[O-])cc([N+](=O)[O-])c3ccccc23)cc1	?	-74	–	?
Cc1cc2c(cc1NS(=O)(=O)c1cccc(C#N)c1)n(C)c(=O)c(=O)n2C	·	–	·	·
O=C(Cn1cnc([N+](=O)[O-])c1)Nc1cc(Oc2ccc(Cl)cc2Cl)cc([N+](=O)[O-])c1	6.3µM	-73	–	13µM
C=CCNC(=O)C1CC(=O)N(c2ccc(OCc3ccc(F)cc3)cc2)C1 (configuration not stated)	–	–	11.7µM	–
O=C(Nc1cnn(Cc2ccc(Cl)c(Cl)c2)c1)C12CC3CC(CC(C3)C1)C2	?	–	7.4µM	13µM
CSc1ccc(NC(=O)Nc2cccn(Cc3ccccc3)c2=O)cc1	3.5µM	-84	–	–
COc1cc(C(=O)N/N=C(\C)c2ccccn2)cc(OC)c1OC	–	-88	–	–
O=C(NC1=NCCS1)c1cc(-c2ccc(F)cc2)nc2ccccc12	?	–	–	–
COc1ccc(NC(=O)C23CC4CC(C2)CC(c2ccc(C)cc2)(C4)C3)cc1	?	?	–	?
COC(=O)C1=C(C)N(Cc2ccccc2)C(=NCc2ccccc2)N[C@H]1c1cccc(F)c1	?	–	9.3µM	?
CCC/C(O)=C1\C(=O)CC(c2ccccc2)CC1=NCCc1c(C)[nH]c2ccc(C)cc12 (configuration not stated)	–[8.37 µM]	–	?	1.9µM
COc1ccccc1OCC(=O)Nc1c(C(=O)c2ccc(F)cc2)oc2ccccc12	·	–	·	·
O=C(c1ccc(Cl)cc1)N(c1ccccn1)C1CCCCC1	–	–	–[5.75 µM]	–[5.75 µM]
CN(C)c1ccc(NC(=O)CSC2=Nc3ccccc3C3=NC(CCC(=O)NCc4cccs4)C(=O)N23)cc1 (configuration not stated)	·	–	·	·
S=C(NCCCN1CCOCC1)Nc1ccc(Cl)c(Cl)c1	–	–	17µM	–
CN(C)c1ccc(-c2noc(C3CCN(S(=O)(=O)c4cccc(Cl)c4)CC3)n2)cc1	?	?	0.19µM	?
CCOC(=O)/C(C#N)=C/Nc1ccccc1NS(=O)(=O)c1ccc2c(c1)OCCO2	–	–	12µM	9.3µM
CCOc1ccc(NC(=O)CSc2nc(-c3cccs3)cc(C(F)(F)F)c2C#N)cc1	·	–	·	·
CN(C(=O)COC(=O)Cn1c(C(F)(F)F)nc2ccccc21)c1c(N)n(Cc2ccccc2)c(=O)[nH]c1=O	–	–	–	–
COc1ccc(NCc2cc3ccc(OC)cc3n(CC(=O)Nc3cccc(OC)c3)c2=O)cc1	·	–	·	·
SMILES	HCV inhibitor	HCMV inh	Pf growth 96h	Pf growth 48h
CCCCN(CCCNC(=O)CN1N=C(c2ccccc2)CCC1=O)c1ccccc1	·	–	·	·
CCOc1ccccc1-n1nnc(-c2nc(-c3ccccc3)no2)c1N	·	–	·	·
O=C(c1cccc(Br)c1)c1cn(-c2ccccc2)nc1C(=O)c1ccccc1	?	–	?	4.7µM
CCOC(=O)c1cccc(NC(=O)CSc2nc3cc4ccccc4cc3[nH]2)c1	·	–	·	·
CC1=NN(c2ccccc2)C(=O)/C1=C/C=C/c1ccccc1	–	-69	?	?
CCN(CC)C(C(=O)Nc1ccc(C(C)C)cc1)c1ccc2c(c1)OCO2 (configuration not stated)	?	–	–	8.3µM
Cc1nn(-c2ccccc2)c(C)c1C(=O)OCC(N)=O	–	–	–	–
O=C(COC(=O)c1ccc(S(=O)(=O)N2CCOCC2)cc1)Nc1nc(-c2ccccc2)cs1	–	–	?	–
COc1ccc(C(=O)NC(=S)NNC(=O)c2ccc(NC(=O)C(C)C)cc2)cc1	16µM	–	?	?
O=C(CSc1ccccc1)Nc1ccc(-c2nc3ccccc3[nH]2)cc1	?	–	–	?
COc1cccc(/C=N/N2CCN(c3ccc(Cl)cc3)CC2)c1OC	?	-69	?	–
Cc1nn(-c2ccccc2)c(OC(=O)c2ccc(Br)cc2)c1S(=O)(=O)c1ccccc1	·	–	·	·
CCc1cccc(NC(=O)CCNS(=O)(=O)c2ccc3c(c2)CCN3C(C)=O)c1	·	–	·	·
O=C(C[C@@H]1C[C@H]2c3cc(NC(=O)C4CCC4)ccc3O[C@H]2[C@@H](CO)O1)NCc1ccc(-c2ccccc2)cc1	·	–	·	·
CC(C)(C)c1ccc(Oc2ccc(NC(=O)c3ccco3)cn2)cc1	7.9µM	-103	8.3µM	2.1µM
CNc1c(NC(=O)COc2ccc(Cl)cc2)c(=O)oc2ccccc12	–	–	?	10.4µM
CCOc1ccc(N2CC(C(=O)Nc3ccccc3OC)CC2=O)cc1 (configuration not stated)	–	–	?	?
Cc1cc(NCCCO)n2c(nc3ccccc32)c1C#N	–	–	?	10.4µM
O=C(CCn1c(=O)c2cccn2c2cccnc21)NCc1ccc(F)cc1	·	–	·	·
CSc1nccc(Oc2cccc(C#N)c2)n1	–	-61.3	–	–
CN(C(=S)Nc1ccccc1F)C1(c2ccccc2Cl)CCCCC1=O (configuration not stated)	–	–	?	10µM
COCCCN1C(=O)c2[nH]nc(-c3cc(C)cc(C)c3O)c2C1c1ccc(O)c(OC)c1 (configuration not stated)	?	–	?	9.3µM
O=C(/C=C/c1ccc(F)cc1)Nc1cc(S(=O)(=O)N2CCOCC2)ccc1N1CCOCC1	·	–	·	·
CCC1=C(OC(=O)N(CC)CC)N2C(=O)OC(=NCC(=O)OC)[C@]2(C)[C@H]2C1=CC[C@H]1C(=O)N(CC)C(=O)[C@H]12	–	–	–	–
Cc1ccc(CNC(=O)c2ccc3c(c2)nc2n3CCCC2)cc1	·	–	·	·
SMILES	HCV inhibitor	HCMV inh	Pf growth 96h	Pf growth 48h
COc1cc(/C=C/C(=O)O)ccc1O	–	·	·	·
COc1cc(OC)c2c(=O)c(OC)c(-c3ccc(OC)c(OC)c3)oc2c1	1.1µM	·	?	–
CC(C)N(CCO)Cc1nc(C(c2ccccc2)c2ccccc2)no1	–	–	9.3µM	?
CC(C)c1ccc(NC(=O)C(c2ccc3c(c2)OCO3)N2CCN(C(=O)c3ccco3)CC2)cc1 (configuration not stated)	?	–	–	?
CNS(=O)(=O)c1cccc(C(=O)OCC(=O)c2c(N)n(C)c(=O)n(C)c2=O)c1	?	–	?	?
CCCCN(C)CCCNC(=O)CCn1nc(-c2ccccc2)ccc1=O	–	–	0.12µM	–
c1ccc2c(c1)NC1(CCCC1)n1c-2nc2ccccc21	11µM	–	–	–
COc1ccc(C2CC(c3cccs3)=NN2C(=O)CN2CCCCC2)cc1 (configuration not stated)	–	–	–[5.75 µM]	–
O=C(CN1CC[n+]2c(-c3cccs3)csc21)c1ccc(-c2ccccc2)cc1	?	–	?	13µM
CC(=O)Oc1ccc(/C=C2/SC(=S)N(Cc3ccccc3)C2=O)cc1	–	–	?	–
Cc1cc(NC(=O)Nc2nnc(N(C)Cc3ccccc3)s2)ccc1Br	·	–	·	·
Nc1nc(NCCO)nc(N2CCCCCC2)c1[N+](=O)[O-]	–	–	–	–
